Test results reported in PubChem BioAssay (EPA / NIEHS).
The source made the active and inactive calls. Rule for the calls: active = hit-call score of the fitted dose curve at least 0.9, where 1 is the maximum; inactive = score below 0.9.

Experiments:
[1] = ATG_M_61_CIS: Attagene CIS-FACTORIAL HepG2 Assay for M61 Transcription Factor (Internal Marker) (AID 2282937); settings: HepG2 Attagene CIS-FACTORIAL M61 internal marker reporter; actives raise or lower the signal
Summary of the method: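 Human liver HepG2, transient MRTU transfection (cis promoter elements), 24 h compound. Total RNA → oligo(dT) RT → PCR → FAM label → HpaI → CE. Internal background marker; bidirectional fitting, DMSO = baseline.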

[2] = ATG_EGR_CIS: Attagene CIS-FACTORIAL HepG2 Assay for human Early Growth Response 1 (EGR1) (AID 2282938); settings: HepG2 Attagene CIS-FACTORIAL EGR reporter mRNA; actives raise or lower the signal
Summary of the method: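 Transient transfection of human HepG2 with multiple cis-regulated reporter units, chemical exposure 24 h, total RNA isolated. Reverse transcription, PCR, fluorescent labelling and capillary electrophoresis quantify reporter transcripts; activity fitted bidirectionally against DMSO.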

[3] = ATG_M_19_CIS: Attagene CIS-FACTORIAL HepG2 Assay for M19 Transcription Factor (Internal Marker) (AID 2282939); settings: HepG2 Attagene CIS-FACTORIAL M19 internal marker reporter; actives raise or lower the signal
Summary of the method: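 HepG2 cells transiently transfected with cis-regulated multiplexed reporter units, dosed 24 h. Reporter mRNA quantified by RT-PCR and capillary electrophoresis; internal background marker fitted bidirectionally versus DMSO.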

[4] = ATG_ERE_CIS: Attagene CIS-FACTORIAL HepG2 Assay for Estrogen Response Element (ERE) (AID 2282940); settings: HepG2 ERE cis-reporter, Attagene RNA transcript; actives raise or lower the signal
Summary of the method: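 HepG2 cells transiently transfected with multiplexed cis-element reporter units, measuring endogenous transcription factor activity; ERE reporter mRNA quantified after 24 h exposure by RT-PCR, fluorescent labelling, HpaI digestion and capillary electrophoresis. Bidirectional change versus DMSO.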

[5] = ATG_Ets_CIS: Attagene CIS-FACTORIAL HepG2 Assay for human Erythroblast Transformation Specific (ETS) (AID 2282941); settings: HepG2 ETS cis-reporter transcription, actives raise or lower the signal
Summary of the method: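 After transient cis-reporter transfection, HepG2 cells receive test chemical for 24 h. Reporter mRNA levels, measured by RT-PCR and capillary electrophoresis fluorescence, are analysed bidirectionally relative to the DMSO baseline.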

[6] = molecular target: Hepatocyte nuclear factor 3-beta (Homo sapiens) (UniProt Q9Y261); test: ATG_FoxA2_CIS: Attagene CIS-FACTORIAL HepG2 Assay for human Forkhead box A2 (FOXA2) (AID 2282942); settings: HepG2 cis-reporter transcription factor activity, 24 h; actives raise or lower the signal
Summary of the method: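 Transient MRTU transfection of HepG2 liver cells; 24 h treatment; total RNA → oligo(dT) RT → PCR → FAM primer extension → HpaI cut → CE. Bidirectional fit vs DMSO.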

[7] = ATG_FoxO_CIS: Attagene CIS-FACTORIAL HepG2 Assay for human Forkhead box O (FoxO) (AID 2282943); settings: HepG2 Attagene cis-reporter, FoxO element, mRNA; actives raise or lower the signal
Summary of the method: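 Transfected HepG2 reporter cells exposed to test chemical for 24 h; reporter RNA measured by reverse transcription, PCR and fluorescent capillary electrophoresis; curves fitted for increases and decreases against DMSO.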

[8] = ATG_GATA_CIS: Attagene CIS-FACTORIAL HepG2 Assay for human GATA Binding Protein (AID 2282944); settings: HepG2 GATA cis-element reporter, Attagene multiplex mRNA; actives raise or lower the signal
Summary of the method: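 HepG2 cells transiently transfected with multiplexed cis-element reporter units measure endogenous GATA activity; after 24 h compound exposure, reporter mRNA quantified by RT-PCR and capillary electrophoresis. Changes fitted in both directions vs DMSO.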

[9] = ATG_GLI_CIS: Attagene CIS-FACTORIAL HepG2 Assay for human Zinc Finger Protein GLI1 (AID 2282945); settings: HepG2, Attagene cis-factorial reporter mRNA, GLI element; actives raise or lower the signal
Summary of the method: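 Transiently transfected HepG2 cells report endogenous transcription factor activity via cis-element-driven reporter units. After 24 h compound exposure, reporter mRNA was measured by RT-PCR with capillary electrophoresis; bidirectional fitting against DMSO baseline.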

[10] = ATG_GRE_CIS: Attagene CIS-FACTORIAL HepG2 Assay for human Glucocorticoid Response Elements (GRE) (AID 2282947); settings: HepG2 GRE cis-reporter, Attagene multiplex mRNA; actives raise or lower the signal
Summary of the method: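 Endogenous transcription factor activity is read through cis-element reporter constructs transiently transfected into HepG2 cells. After 24 h treatment, labelled RT-PCR products are resolved by capillary electrophoresis; DMSO sets baseline for bidirectional curve fitting.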

[11] = ATG_ISRE_CIS: Attagene CIS-FACTORIAL HepG2 Assay for human Interferon Regulatory Factor 1 (IRF1) binding to an Interferon-Stimulated Response Element (ISRE) (AID 2282948); settings: HepG2 ISRE cis-reporter (Attagene), mRNA transcription readout; actives raise or lower the signal
Summary of the method: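 Quantitation relies on labelled RT-PCR fragments separated by capillary electrophoresis. Human HepG2 cells bearing cis-promoter reporter constructs were treated 24 h; DMSO served as baseline for bidirectional fitting.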

[12] = ATG_M_06_CIS: Attagene CIS-FACTORIAL HepG2 Assay for M06 Transcription Factor (Internal Marker) (AID 2282950); settings: HepG2 Attagene CIS-FACTORIAL M06 internal marker reporter; actives raise or lower the signal
Summary of the method: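 Internal background marker within multiplexed cis-reporter HepG2 system. Cells transiently transfected, dosed 24 h; reporter mRNA measured by RT-PCR, HpaI digestion and capillary electrophoresis. Bidirectional fit relative to DMSO.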

[13] = molecular target: Hypoxia-inducible factor 1-alpha (Homo sapiens) (UniProt Q16665); test: ATG_HIF1a_CIS: Attagene CIS-FACTORIAL HepG2 Assay for human Hypoxia Inducible Factor 1 (HIF1A) (AID 2282951); settings: HepG2 Attagene cis-factorial HIF1a reporter transcription; actives raise or lower the signal
Summary of the method: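 Transient MRTU transfection of human HepG2 liver cells, 24 h compound treatment, then total RNA isolation, oligo(dT) reverse transcription, PCR amplification, fluorescent labelling and capillary electrophoresis of reporter fragments. Gain or loss relative to DMSO.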

[14] = molecular target: Hepatocyte nuclear factor 6 (Homo sapiens) (UniProt Q9UBC0); test: ATG_HNF6_CIS: Attagene CIS-FACTORIAL HepG2 Assay for human Hepatocyte Nuclear Factor 6 (HNF6) (AID 2282952); settings: HepG2 Attagene cis-factorial HNF6 reporter transcription; actives raise or lower the signal
Summary of the method: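 Cells are HepG2 carrying transiently transfected cis-promoter reporter units. Treatment lasts 24 h, after which reporter transcripts are reverse-transcribed, amplified, FAM-labelled and sized by capillary electrophoresis. DMSO serves as baseline.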

[15] = molecular target: Heat shock factor protein 1 (Homo sapiens) (UniProt Q00613); test: ATG_HSE_CIS: Attagene CIS-FACTORIAL HepG2 Assay for human Heat Shock Transcription Factor 1 (HSE) (AID 2282953); settings: HepG2 HSE cis-reporter, Attagene RNA transcription; actives raise or lower the signal
Summary of the method: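 HepG2 cells transfected with cis-promoter reporter units sensing endogenous transcription factor activity; reporter mRNA quantified 24 h post-dose by RT-PCR and capillary electrophoresis of 6-FAM-labelled products. Bidirectional fitting against DMSO.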

[16] = ATG_MRE_CIS: Attagene CIS-FACTORIAL HepG2 Assay for human Metal Responsive Element (MRE) (AID 2282954); settings: HepG2 MRE cis-reporter transcription, Attagene multiplex; actives raise or lower the signal
Summary of the method: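 Fluorescent reporter fragments separated by capillary electrophoresis give mRNA induction for the MRE unit after 24 h treatment of transfected HepG2 cells. Endogenous transcription-factor activity is read; DMSO serves as negative control and baseline.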

[17] = ATG_PBREM_CIS: Attagene CIS-FACTORIAL HepG2 Assay for human Phenobarbital-responsive Enhancer Module (PBREM) (AID 2282955); settings: HepG2 PBREM cis-reporter, Attagene multiplexed transcription; actives raise or lower the signal
Summary of the method: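 Endogenous transcription factors in human liver HepG2 cells drive a PBREM cis-element reporter, whose transcript level after 24 h treatment is quantified by RT-PCR with capillary electrophoresis; activity fitted in both directions against DMSO.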

[18] = ATG_M_32_CIS: Attagene CIS-FACTORIAL HepG2 Assay for M32 Transcription Factor (Internal Marker) (AID 2282949); settings: HepG2 Attagene cis-factorial M32 reporter, mRNA; actives raise or lower the signal;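 note: background control marker of the multiplexed CIS panel rather than a real target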
Summary of the method: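 Following 24 h chemical exposure of HepG2 cells transiently expressing cis-promoter reporter constructs, reporter transcript levels were determined by RT-PCR with fluorescent labelling and capillary electrophoresis, then fitted bidirectionally against DMSO.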

[19] = molecular target: Bile acid receptor (Homo sapiens) (UniProt Q96RI1); test: ATG_IR1_CIS: Attagene CIS-FACTORIAL HepG2 Assay for human Nuclear Receptor Subfamily 1 Group H Member 4 (NR1H4), IR1 submotif (AID 2282946); settings: IR1 reporter transcription, actives raise or lower the signal
Summary of the method: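 HepG2 cells transiently transfected with multiple cis-promoter-driven reporter units to measure endogenous transcription factor activity; 24 h exposure. Reporter mRNA read by RT-PCR, FAM labelling, HpaI digestion and capillary electrophoresis. Bidirectional fit versus DMSO.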

Measured: AC50

Hepatocyte nuclear factor 3-beta (Homo sapiens), sequence (Q9Y261 whole entry, looked up): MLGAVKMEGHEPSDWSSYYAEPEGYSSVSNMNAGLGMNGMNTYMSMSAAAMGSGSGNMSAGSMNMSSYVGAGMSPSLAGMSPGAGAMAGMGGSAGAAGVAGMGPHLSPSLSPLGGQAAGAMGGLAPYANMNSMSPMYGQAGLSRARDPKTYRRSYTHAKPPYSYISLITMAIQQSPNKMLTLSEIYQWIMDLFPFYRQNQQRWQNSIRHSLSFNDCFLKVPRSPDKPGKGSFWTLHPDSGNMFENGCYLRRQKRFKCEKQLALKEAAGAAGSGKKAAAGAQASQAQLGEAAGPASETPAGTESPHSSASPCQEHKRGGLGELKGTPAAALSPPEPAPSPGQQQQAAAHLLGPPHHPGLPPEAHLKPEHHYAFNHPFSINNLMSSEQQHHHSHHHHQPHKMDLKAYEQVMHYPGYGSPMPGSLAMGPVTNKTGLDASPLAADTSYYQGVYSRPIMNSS
Hypoxia-inducible factor 1-alpha (Homo sapiens), sequence (Q16665 whole entry, looked up, the tested form may be a part): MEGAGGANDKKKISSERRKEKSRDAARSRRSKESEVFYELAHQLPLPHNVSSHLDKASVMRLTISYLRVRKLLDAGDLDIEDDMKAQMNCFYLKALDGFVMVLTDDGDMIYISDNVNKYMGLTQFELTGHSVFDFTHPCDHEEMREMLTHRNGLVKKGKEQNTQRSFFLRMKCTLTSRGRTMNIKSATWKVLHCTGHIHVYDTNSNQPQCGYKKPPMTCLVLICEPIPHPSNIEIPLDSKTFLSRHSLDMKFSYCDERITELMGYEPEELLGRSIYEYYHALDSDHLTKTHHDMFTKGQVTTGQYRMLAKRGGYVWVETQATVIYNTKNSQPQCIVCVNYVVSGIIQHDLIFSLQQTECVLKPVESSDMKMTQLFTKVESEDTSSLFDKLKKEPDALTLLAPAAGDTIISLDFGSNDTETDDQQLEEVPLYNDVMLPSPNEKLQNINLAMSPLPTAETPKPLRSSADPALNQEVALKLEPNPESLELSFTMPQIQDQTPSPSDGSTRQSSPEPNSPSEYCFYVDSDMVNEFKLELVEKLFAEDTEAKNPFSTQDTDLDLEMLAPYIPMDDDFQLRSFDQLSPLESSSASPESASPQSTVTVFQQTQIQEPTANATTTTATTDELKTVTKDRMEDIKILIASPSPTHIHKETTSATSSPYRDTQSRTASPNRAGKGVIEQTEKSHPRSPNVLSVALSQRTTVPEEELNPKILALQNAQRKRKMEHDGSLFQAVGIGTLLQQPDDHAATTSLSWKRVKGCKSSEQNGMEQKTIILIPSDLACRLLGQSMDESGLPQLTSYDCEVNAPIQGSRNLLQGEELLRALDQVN
Bile acid receptor (Homo sapiens), sequence (Q96RI1 whole entry, looked up): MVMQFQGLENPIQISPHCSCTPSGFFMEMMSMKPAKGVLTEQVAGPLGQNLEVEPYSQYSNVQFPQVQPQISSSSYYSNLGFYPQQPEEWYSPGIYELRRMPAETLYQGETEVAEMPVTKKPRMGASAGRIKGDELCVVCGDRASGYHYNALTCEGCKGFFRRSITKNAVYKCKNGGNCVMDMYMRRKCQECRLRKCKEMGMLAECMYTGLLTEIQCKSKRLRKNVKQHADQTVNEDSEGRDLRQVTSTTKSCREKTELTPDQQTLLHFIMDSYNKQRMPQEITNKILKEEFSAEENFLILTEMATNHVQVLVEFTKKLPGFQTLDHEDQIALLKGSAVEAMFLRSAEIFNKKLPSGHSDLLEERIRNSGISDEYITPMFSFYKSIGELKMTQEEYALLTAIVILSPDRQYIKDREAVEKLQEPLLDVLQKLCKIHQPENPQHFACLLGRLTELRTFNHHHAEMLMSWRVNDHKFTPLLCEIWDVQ
Heat shock factor protein 1 (Homo sapiens), sequence (Q00613 whole entry, looked up): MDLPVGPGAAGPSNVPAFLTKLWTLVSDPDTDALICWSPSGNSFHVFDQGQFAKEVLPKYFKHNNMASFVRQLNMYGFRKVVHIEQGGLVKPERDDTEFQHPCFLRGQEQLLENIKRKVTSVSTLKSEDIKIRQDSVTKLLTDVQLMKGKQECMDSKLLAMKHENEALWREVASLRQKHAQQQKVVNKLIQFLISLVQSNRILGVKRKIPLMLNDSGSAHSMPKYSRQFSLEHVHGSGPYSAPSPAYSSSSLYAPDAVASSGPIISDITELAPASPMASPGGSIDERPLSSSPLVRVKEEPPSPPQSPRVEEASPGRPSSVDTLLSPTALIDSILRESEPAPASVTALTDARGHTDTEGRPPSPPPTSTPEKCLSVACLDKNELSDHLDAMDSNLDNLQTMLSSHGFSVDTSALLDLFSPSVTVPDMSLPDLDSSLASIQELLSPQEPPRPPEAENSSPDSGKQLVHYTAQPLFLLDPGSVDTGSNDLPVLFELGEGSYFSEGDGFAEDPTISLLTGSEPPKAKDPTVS
Hepatocyte nuclear factor 6 (Homo sapiens), sequence (Q9UBC0 whole entry, looked up): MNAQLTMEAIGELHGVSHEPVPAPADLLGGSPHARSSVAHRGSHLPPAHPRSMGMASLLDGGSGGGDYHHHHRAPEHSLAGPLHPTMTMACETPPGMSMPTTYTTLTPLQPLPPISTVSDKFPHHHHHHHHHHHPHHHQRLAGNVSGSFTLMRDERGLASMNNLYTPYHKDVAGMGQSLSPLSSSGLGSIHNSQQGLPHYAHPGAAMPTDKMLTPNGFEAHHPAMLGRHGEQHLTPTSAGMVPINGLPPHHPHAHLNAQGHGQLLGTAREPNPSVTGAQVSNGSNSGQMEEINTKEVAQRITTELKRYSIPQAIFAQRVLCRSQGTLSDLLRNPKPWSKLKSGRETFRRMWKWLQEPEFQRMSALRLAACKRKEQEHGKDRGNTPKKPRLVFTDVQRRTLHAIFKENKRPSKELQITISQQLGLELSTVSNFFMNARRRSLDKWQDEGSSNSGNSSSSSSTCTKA

CC(=O)Oc1ccc(C)cc1
not listed: [17] | [18] | [19]
inactive: all other assays above

Cc1cccc(C(=O)O)c1
not listed: [3] | [10] | [18] | [19]
inactive: all other assays above

CC(C)(C)c1ccc(N)cc1
active: [4] 59.9 µM
not listed: [14] | [19]
inactive: all other assays above

CC=C1CC2C=CC1C2 (stereo unspecified)
active: [16] 87.6 µM
not listed: [12] | [15]
inactive: all other assays above

O=Nc1ccc(O)cc1
active: [4] 56.4 µM
not listed: [5] | [12] | [14]
inactive: all other assays above

O=C(OCC1CCC2OC2C1)C1CCC2OC2C1 (stereo unspecified)
not listed: [2] | [12] | [14] | [19]
inactive: all other assays above

CC(C)=CC1CC(C)CCO1 (stereo unspecified)
not listed: [3] | [17]
inactive: all other assays above

CCCCCCOc1cc(C)c(O)c(C)c1C
active: [17] 11.1 µM
not listed: [2] | [11] | [16] | [19]
inactive: all other assays above

COC(F)(F)C(F)(C(F)(F)F)C(F)(F)F
not listed: [6] | [15]
inactive: all other assays above

CCCC(C)CCC(C)=O (stereo unspecified)
not listed: [14]
inactive: all other assays above

C=C1C2CCC(C2)C1(C)C (stereo unspecified)
not listed: [19]
inactive: all other assays above

CCCCCCC(O)CO (stereo unspecified)
not listed: [3] | [14]
inactive: all other assays above

CC1=CC[C@H]2C[C@@H]1C2(C)C
not listed: [10] | [17] | [19]
inactive: all other assays above

C=C[Si](C)(C)O[Si](C)(C)C=C
not listed: [12] | [17] | [18] | [19]
inactive: all other assays above

O=c1c2ccccc2nnn1CCl
not listed: [11] | [19]
inactive: all other assays above

CCCCCCCCCCCCCCCC[N+](C)(C)CC
active: [11] 9.27 µM | [16] 8.94 µM
not listed: [5] | [17]
inactive: all other assays above

CN(C)c1ccc(N=Nc2ccccc2C(=O)O)cc1
active: [2] 47.4 µM | [7] 66.9 µM | [11] 58.1 µM | [13] 17.9 µM | [15] 56.5 µM | [16] 43.9 µM
not listed: [5] | [18] | [19]
inactive: all other assays above

NC(=O)C1CO1 (stereo unspecified)
not listed: [15] | [17]
inactive: all other assays above

Oc1ccc(Cl)cc1Cc1cc(Cl)ccc1O
active: [2] 8.39 µM | [4] 3.04 µM | [5] 6.68 µM | [19] 11.1 µM | [13] 11.1 µM | [16] 11.1 µM
inactive: all other assays above

CC/C=C\CCOC(=O)CCCCC
not listed: [10] | [12] | [19]
inactive: all other assays above
